The whole screen tested about 1,300 compounds, of which fewer than 10 were called active. About 9% were inconclusive and are not listed. These entries were drawn from the full list. Unmarked numbers belong to inactive results. The call rests on the fitted dose curve; in most records, active means well fitted curve in the direction sought with a large enough effect; inconclusive means small, poorly fitted or top-dose-only effect, or another doubt; inactive means no such curve, though single readings can be large or run the other way.
Experiment: qHTS for antagonists of the Thyroid Stimulation Hormone Receptor: Hit Validation in Parental Cell Line; further: 0% is about no effect
Details: parental HEK293 cells lacking TSHR, counter-screen; series mostly up to 56.9 µM; activity change, negative = inhibition: at the top concentration
From the text: The thyroid-stimulating hormone receptor (TSHR) is a member of the 7 trans-membrane-spanning receptor (7TMR) family of cell surface receptors. TSHR-mediated hyperthyroidism is important in thyroid pathology. The development of small molecule antagonists of TSHR may lead to therapeutic approaches for TSHR-mediated hyperthyroidism caused by constitutively activating mutations or stimulating auto-antibodies associated with Graves' disease. Graves' disease is the leading cause of hyperthyroidism and is caused by autoantibodies that stimulate TSHR (TsAbs) causing thyroid growth and unregulated overproduction of thyroid hormones and existing treatments have liabilities (agranulocytosis). In addition, TSHRs are known to be expressed in multiple extrathyroidal tissues including bone, brain, kidney, testis, fat and cells of the immune system but the role of the TSHR in these tissues is not clear. Therefore, TSHR antagonists/inverse agonists could be used as probes of extrathyroidal TSHR function. Finally, TSHR inverse agonists, which are a subclass of antagonists that inhibit agonist-independent (or basal or constitutive) TSHR signaling, could be used to inhibit TSH-independent signaling in patients with recurrent or metastatic thyroid cancer who are receiving thyroid hormone to suppress TSH.
In collaboration between scientist from the NCGC and the NIDDK, a miniaturized HTRF high-throughput screen was developed. It's a cell based assay, where an anti cAMP antibody contains a fluorescent cryptate tag (excitation 337 nm; emission 620 nm) and the acceptor is cAMP-d2 (excitation 620 nm; emission 665 nm). When antibody and cAMP-d2 interact and are excited by a 337 nm light, a FRET occurs resulting in emission at 665 nm. The assay is competition between cAMP-d2 and cAMP (from the cell lysate). The homogeneous protocol allows for one step dispense after stimulation that is automation friendly. This is a hit validation assay in a counterscreen using parental HEK 293 cells lines.
NIH Chemical Genomics Center [NCGC]
NIH Molecular Libraries Probe Centers Network [MLPCN]
Assay Provider: Marvin Gershengorn, NIDDK
An anti cAMP antibody contains a fluorescent cryptate tag (excitation 337 nm; emission 620 nm) and the acceptor is cAMP-d2 (excitation 620 nm; emission 665 nm). When antibody and cAMP-d2 interact and are excited by a 337 nm light, a FRET occurs resulting in emission at 665 nm. The assay is competition between cAMP-d2 and cAMP (from the cell lysate). The homogeneous protocol allows for one step dispense after stimulation that is automation friendly. This assay uses parental HEK-EM 293 cells

| SMILES | activity change, negative = inhibition [%] |
| --- | --- |
| O=S(=O)(/N=C(/Nc1cccc2ccccc12)c1ccccc1)c1cccs1 | 0.846 |
| O=c1cc(-c2ccccc2)nc2c(-c3ccccc3)c(C(F)(F)F)[nH]n12 | -4.22 |
| Cc1ccc(C(=O)Nc2nc(-c3ccc(F)cc3)cs2)o1 | -5.7 |
| O=C(c1ccco1)N1CCN(c2ncnc3c2nnn3Cc2ccccc2Cl)CC1 | -8.18 |
| N#C/C(=C\c1ccc(Oc2ccc(C(F)(F)F)cc2[N+](=O)[O-])cc1)c1nc2ccccc2[nH]1 | -3.12 |
| COc1ccc(C(=O)Nc2ccc(Cl)c(S(=O)(=O)Nc3ccccc3OC)c2)cc1 | -5.92 |
| Cc1cc(C)c(-c2csc(NC(=O)/C=C/c3cccs3)n2)c(C)c1 | -0.163 |
| C=CCn1c(SCC(=O)c2cccs2)nc2sc(CC)cc2c1=O | -6.19 |
| Cc1ccc(OCCSc2ncccn2)c(C)c1 | 1.66 |
| CC(Oc1ccc(Cl)cc1Cl)C(=O)Nc1cccnc1 (stereo not given) | 2.55 |
| CCN(Cc1ccccc1)c1ccc(/C=N/NC(=O)c2cccc(S(=O)(=O)N3CCOCC3)c2)cc1 | 0.0222 |
| O=C(CSc1nc(-c2ccc(Cl)cc2)cs1)Nc1cccc([N+](=O)[O-])c1 | -11.1 |
| Nc1ncc(Br)cc1S(=O)(=O)Nc1cc(C(F)(F)F)cc(C(F)(F)F)c1 | -4.31 |
| CCOc1ccc2nc(NC(=O)c3ccc(OCC4CCCO4)cc3)sc2c1 (stereo not given) | -9.31 |
| O=C(Nc1nc(-c2cccs2)c(-c2cccs2)s1)C1CCCC1 | -9.24 |
| O=C(Nc1ccc2oc(-c3ccccc3F)nc2c1)c1ccc2c(c1)OCCO2 | -11 |
| COc1ccc(S(=O)(=O)n2cnc3ccccc32)c(C)c1 | 0.374 |
| Cc1cc(C)c(S(=O)(=O)c2c(C)cccc2C)c(Cl)n1 | -1.36 |
| CCCC(=O)N(C1CC(C)C(C#N)(C#N)C1(C#N)C#N)N(C)C (stereo not given) | -9.26 |
| O=C(/C=C/c1ccc(Cl)cc1Cl)NCCSCc1ccccc1 | -4.87 |
| Cc1ccc(Oc2cc(NC(=O)CCCn3nc([N+](=O)[O-])cc3C)cc([N+](=O)[O-])c2)cc1 | -3.73 |
| Cc1ccc(-c2csc(N(CCO)CCCn3c(C(F)(F)F)nc4ccccc43)n2)cc1 | -1.09 |
| COc1ccc(C)cc1-n1nnnc1SCc1cc(=O)n2cc(C)ccc2n1 | 0.702 |
| N#CC(C#N)=C1C=CC=CN1/C(=C\c1ccco1)C(=O)c1ccccc1 | -5.95 |
| CCSC1=NSC2=NC(=O)/C(=C\c3coc4ccccc4c3=O)C(=N)N12 | -4.42 |

| SMILES | activity change, negative = inhibition [%] |
| --- | --- |
| CSc1cccc(NC(=O)C2CCCN(S(=O)(=O)c3ccc(F)cc3)C2)c1 (stereo not given) | -2.87 |
| COc1ccc(N2CCN(C(=O)c3ccccc3N(C)S(=O)(=O)c3ccccc3)CC2)cc1 | -0.792 |
| O=C(NCc1ccc2c(c1)OCO2)C12CN(Cc3ccccc3)CC1C(c1cccc([N+](=O)[O-])c1)=NO2 (stereo not given) | 4.74 |
| O=c1c2ccccc2nnn1CSc1nnc(-c2cccs2)n1Cc1ccccc1 | -0.787 |
| Fc1ccc(/C=C2\CCCC3=C2Nc2ncnn2C3c2ccc(F)cc2)cc1 (stereo not given) | 0.901 |
| O=C(Nc1ccn(Cc2ccccc2F)n1)c1ccc(COc2ccccc2Cl)cc1 | -9.46 |
| CCCCOc1ccc(/C=N/Nc2cc(N3CCOCC3)nc(C)n2)cc1 | -18.4 |
| COc1ccc(C2=NS(=O)(=O)N(C)C(C(=O)Nc3ccc4c(c3)OCO4)=C2)cc1OC | -4.61 |
| O=c1[nH]c(-c2ccccc2F)nc2c1sc(=S)n2Cc1ccccc1 | -3.17 |
| O=C(Nc1nnc(S(=O)(=O)N2CCCCC2)s1)c1cccc(Br)c1 | 1.82 |
| C=CC[C@H](CC(=O)N(CCO)Cc1ccccc1)C(=O)N[C@H](COC(=O)[C@@H](CC=C)Cc1ccc(F)cc1)C(C)(C)C | 0.0369 |
| Cc1ccc(CSc2nnc(SCC(=O)N/N=C/c3c(C)nn(-c4ccccc4)c3C)s2)cc1 | 1.1 |
| COc1ccc(CN(C)C(=O)COC(=O)c2cnc(Cl)c(Cl)c2)cc1 | -0.479 |
| CCN(CC)S(=O)(=O)c1cccc(NC(=O)CNc2cccc(S(=O)(=O)N3CCOCC3)c2)c1 | 0.271 |
| CCOc1cc(/C=C/c2ccc3cccc([N+](=O)[O-])c3n2)ccc1OCC(=O)N(C)C | 0.169 |
| CC1=C(OC(=O)c2ccccc2)C(C)(C)C(c2ccccc2)OC1=O (stereo not given) | 3.91 |
| Cc1ccc(-c2csc(NC(=O)c3ccc4c(=O)n5c(nc4c3)CCCCC5)n2)cc1 | -9.13 |
| O=C1NC(=S)N(C(=O)c2ccc(F)cc2)/C1=C/c1ccccc1 | -4.61 |
| Cc1nc2ccc(Nc3nc4cc(S(=O)(=O)N5CCOCC5)ccc4o3)cc2s1 | -7.93 |
| C=CC(C)(C)c1c2occc2c(O)c2ccc(=O)oc12 | -4.53 |
| Cc1ccc(C2(c3ccc(C)cc3)CC2C(=O)Nc2ccc([N+](=O)[O-])cc2O)cc1 (stereo not given) | -4.43 |
| CC(C)(C)c1ccc(C(=O)CC(Sc2ccc(Cl)cc2)C(=O)O)cc1 (stereo not given) | -1.68 |
| Cc1ccc(C)c(S(=O)(=O)N2CCN(C(=O)C3CCN(c4ncnc5sc(C)c(C)c45)CC3)CC2)c1 | -5.61 |
| COc1ccc(NC(=O)c2ccc(-c3ccccc3)cc2)cc1NS(=O)(=O)c1ccc(F)cc1 | -5.28 |
| O=C(O)c1nn(CC(=O)N2CCN(c3ncc(C(F)(F)F)cc3Cl)CC2)c(=O)c2ccccc12 | -0.862 |

Reference: PubChem BioAssay AID602441 (National Center for Advancing Translational Sciences (NCATS), 2012)
